BAZ2B block = blocks human BAZ2B | Q9UIF8 | AlphaScreen BAZ2B-H3K14Ac peptide displacement | Potency, µM (doses to about 114 µM), for the others: top-dose activity change, negative = inhibition, most hits filed as inhibitors | actives 4.4% (n = 360,000); note: % is set by controls: 0 for no effect and ±100 for the full control effect; nearly all actives have a fitted effect of over 60% in size
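Complex of BAZ2B and biotin-H3K14Ac (50 nM apiece) forms over 30 min at RT, then faces library compounds up to 110 uM for another 30 min; AlphaScreen beads added, 20 min dark incubation, luminescence read.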
Sfp inh = Sfp phosphopantetheinyl transferase inhibition. Q9F4F7. Potency, µM, for the others: largest response in the series, negative = inhibition, usual class: inhibitors. actives 3.5% (n = 310,000). Biochemical Sfp PPTase activity, qHTS;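 note: the enzyme is Sfp with the accession as filed and its product quenches rhodamine fluorescence; 0% = enzyme reaction without inhibitor and -100% = no enzyme wells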
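With Hepes-Na pH 7.6 buffer containing 10 mM MgCl2, Sfp (15 nM) modified BHQ-2-YbbR (12.5 uM) using rhodamine-CoA (5 uM). Two reads 30 minutes apart at 525/598 nm yielded each well's rate.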
HP1b chromo inh = HP1-beta chromodomain-methylated histone interaction inhibition | P83916 | AlphaScreen HP1-beta / biotin-H3K9me3 peptide binding | Potency, µM (titrated, usually from 114 µM), inactives show top-dose activity change, negative = inhibition, usual class: inhibitors | actives 0.56% (n = 390,000); note: nearly all actives have a fitted effect of over 70% in size
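Compound inhibition of the preformed complex between 50 nM HP1-beta and 50 nM biotinylated H3K9me3 peptide was read by AlphaScreen. Buffer was PBS pH 7.4 with 0.01% Tween-20. Incubations ran 30 min at room temperature, with 10 ug/mL donor/acceptor beads.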
G9a inh = inhibitors of human histone lysine methyltransferase G9a | G9a H3K9 monomethylation, AlphaScreen, 2 h | Potency, µM (series often up to 102 µM), for inactives: at the highest dose activity, negative = inhibition, hits mostly inhibitors | actives 8.8% (n = 350,000) | AID 504332; note: % is set by controls: 0 for no effect and ±100 for the full control effect; nearly all actives have a fitted effect of over 75% in size
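AlphaScreen read-out: biotin-H3K9 peptide (500 nM) methylation by 20 nM enzyme with 20 uM SAM, 2 h at room temperature after 15 min compound preincubation; anti-monomethyl H3K9 antibody plus donor/acceptor beads, 10 min dark.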
JMJD2A Tudor = blocks the human JMJD2A Tudor domain. Potency, µM (titrated, usually from 114 µM), for the others: at the highest dose activity change, negative = inhibition, actives largely listed as inhibitors. actives 4.4% (n = 390,000). O75164. AlphaScreen JMJD2A-Tudor / H3K4me3 peptide binding; note: % is set by controls: 0 for no effect and ±100 for the full control effect; nearly all actives have a fitted effect of over 50% in size
PLK1 PBD block = inhibitors of human PLK1 polo-box domain binding; P53350; Potency, µM, for inactives: max response, negative = inhibition, most hits filed as inhibitors; Plk1 PBD binding of FITC phosphopeptide, fluorescence polarization; actives 2.8% (n = 360,000); note: series mostly up to about 57 µM; % is set by controls: 0 for no effect and ±100 for the full control effect; nearly all actives have a fitted effect of over 65% in size
Target sequence (P53350 whole entry, looked up, the tested form may be a part): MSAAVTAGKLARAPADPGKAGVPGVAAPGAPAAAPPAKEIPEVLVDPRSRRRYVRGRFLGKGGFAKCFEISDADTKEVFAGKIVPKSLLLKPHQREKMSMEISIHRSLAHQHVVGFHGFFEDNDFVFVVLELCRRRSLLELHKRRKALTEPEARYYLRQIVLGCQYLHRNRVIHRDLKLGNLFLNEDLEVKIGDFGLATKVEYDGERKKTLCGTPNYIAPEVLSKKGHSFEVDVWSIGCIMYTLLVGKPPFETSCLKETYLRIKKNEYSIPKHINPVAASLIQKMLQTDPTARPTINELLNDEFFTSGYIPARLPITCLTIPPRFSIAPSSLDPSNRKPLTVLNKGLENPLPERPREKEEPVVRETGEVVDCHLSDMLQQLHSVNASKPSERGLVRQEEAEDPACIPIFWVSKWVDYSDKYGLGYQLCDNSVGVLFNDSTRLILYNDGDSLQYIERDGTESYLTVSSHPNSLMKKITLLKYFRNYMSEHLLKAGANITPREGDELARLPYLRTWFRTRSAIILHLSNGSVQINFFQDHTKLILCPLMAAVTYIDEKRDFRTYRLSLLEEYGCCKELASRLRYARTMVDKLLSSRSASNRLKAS
The depositor's hits bear a star; [ ] = dose if it differs, or a comment. Most compounds without a hit are left out; they make up all but 12% or so of the library. Calls come from the whole dose curve; as a rule, active = well fitted curve in the direction sought with a large enough effect; inconclusive = small, poorly fitted or top-dose-only effect, or another doubt; inactive = no such curve, though single readings can be large; an effect the other way counts as inactive or inconclusive. Potency is the fitted concentration of half-maximal effect.

For CC1(C)S[C@@H]2[C@H](NC(=O)C(N)c3ccccc3)C(=O)N2[C@H]1C(=O)O (some centres not stated) the results were Sfp inh 21% and G9a inh 44%[21.5 µM].
`O=C(NCc1csc(-c2ccccc2)n1)c1ccco1` gave BAZ2B block 2%, Sfp inh -29%, HP1b chromo inh 11%, G9a inh 6%[59 µM], JMJD2A Tudor 0% and PLK1 PBD block -5%.
COCCC(=O)Nc1ccc2c(c1)CN(C(=O)c1ccc(CSC)o1)CC2 was read as BAZ2B block 7%, Sfp inh 1%, HP1b chromo inh 74%, G9a inh 50µM*, JMJD2A Tudor -12% and PLK1 PBD block inconclusive.
For Nc1ccc(NC2C[C@@H](C(=O)O)NC2=O)cc1 (some centres not stated) the results were BAZ2B block -22%, Sfp inh 15%, HP1b chromo inh 35%, G9a inh 50µM*, JMJD2A Tudor -15% and PLK1 PBD block -8%.
Cc1c(N=C2NN=C(c3c[nH]c4ccccc34)CS2)c(=O)n(-c2ccccc2)n1C was read as BAZ2B block -28%, Sfp inh inconclusive, HP1b chromo inh 22%, G9a inh 45µM*, JMJD2A Tudor inconclusive and PLK1 PBD block inconclusive.
Screening COc1ccc(S(=O)(=O)N2CCN(C(=S)Nc3ccc(S(N)(=O)=O)cc3)CC2)cc1 returned BAZ2B block -27%, Sfp inh 8%, HP1b chromo inh 11%, G9a inh 79µM*, JMJD2A Tudor -22% and PLK1 PBD block -2%.
`COc1ccc(C2/C=C\CN(C(=O)CC(C)(C)C)C(C)C(=O)N2Cc2ccc(F)cc2)cc1` (configuration not stated) gave Sfp inh 9%, HP1b chromo inh 40% and JMJD2A Tudor -14%.
`c1ccc2sc(N3CCN(Cc4nnnn4CC4CCCO4)CC3)nc2c1` (configuration not stated) gave Sfp inh -7%, HP1b chromo inh 26%, G9a inh 28µM*, JMJD2A Tudor -12% and PLK1 PBD block -7%.
Cc1nc2c(C)cccn2c1/C(O)=C1\C(=O)C(=O)N(CCN2CCOCC2)C1c1cccs1 (configuration not stated) was read as BAZ2B block inconclusive, Sfp inh -6%, HP1b chromo inh 2%, G9a inh 20µM*, JMJD2A Tudor inconclusive and PLK1 PBD block -4%.
For Cc1ccc2c(c1C)OC(=O)CC2c1ccccc1 (configuration not stated) the results were BAZ2B block 50%, Sfp inh -11%, HP1b chromo inh 134%, JMJD2A Tudor 45% and PLK1 PBD block -3%.
For Cc1ccc(NC(=S)N2CCN(Cc3ccccc3)CC2)cc1 the results were BAZ2B block -28%, Sfp inh 23%, HP1b chromo inh 28%, G9a inh 7%[59 µM], JMJD2A Tudor -19% and PLK1 PBD block 2%.
CCCn1c(SCC(=O)N2CC(=O)Nc3ccccc32)nc2ccccc21 was read as BAZ2B block 8%, Sfp inh inconclusive, HP1b chromo inh 9%, G9a inh 32µM*, JMJD2A Tudor -20% and PLK1 PBD block inconclusive.
For O=S(=O)(c1ccc(C(F)(F)F)cc1)N1CCN(S(=O)(=O)c2ccc3c(c2)OCCO3)CC1 the results were JMJD2A Tudor -14%.
`CCCn1c(N2CCN(C(=O)Nc3ccc(Cl)cc3)CC2)nc2ccccc21` gave BAZ2B block 7%, Sfp inh 9%, HP1b chromo inh 21%, G9a inh 12%, JMJD2A Tudor 100µM* and PLK1 PBD block -8%.
For N#Cc1ccccc1N1CCN(C(=O)c2ccc(NC(=O)c3ccc(Br)o3)cc2)CC1 the results were BAZ2B block 50µM*, HP1b chromo inh -27%, G9a inh 14%[2.33 µM], JMJD2A Tudor 56µM* and PLK1 PBD block -17%.
`COC(=O)c1nn(-c2ccc(OC)cc2)c(=O)cc1O` gave BAZ2B block -18%, Sfp inh -16%, HP1b chromo inh -10%, G9a inh -42%, JMJD2A Tudor -19% and PLK1 PBD block -7%.
Screening Cc1ccc(S(=O)(=O)N2CCN(C(=O)C(C)Cn3nc(C)c(C)c3C)CC2)cc1C (configuration not stated) returned BAZ2B block 0%, Sfp inh 23%, HP1b chromo inh 21%, G9a inh 50µM*, JMJD2A Tudor -3% and PLK1 PBD block 0%.
`O=C(CSc1ccc2nnc(-c3cccnc3)n2n1)Nc1ccc(F)cc1F` gave BAZ2B block -4%, Sfp inh 5%, HP1b chromo inh 14%, JMJD2A Tudor -1% and PLK1 PBD block -9%.
C#CCOCCOCCOCCNc1nc(N2CCN(C(=O)C([C@@H](C)CC)n3cc(C(N)CO)nn3)CC2)nc(N2CCN(C(=O)[C@H](CCC(=O)O)n3cc(C(N)CC(C)C)nn3)CC2)n1 (some centres not stated) was read as BAZ2B block 50µM*, Sfp inh 6%, HP1b chromo inh 62%, G9a inh -1%[12.7 µM], JMJD2A Tudor 50µM* and PLK1 PBD block -4%.
Screening CC(C)c1nnc(N2C(=O)c3oc4ccccc4c(=O)c3C2c2cccc(O)c2)s1 (configuration not stated) returned BAZ2B block 0%, HP1b chromo inh 41%, G9a inh -32%[59 µM] and JMJD2A Tudor -1%.
For COc1ccc(C=O)c(OCc2cn(CC(=O)c3ccc(O)cc3)nn2)c1 the results were HP1b chromo inh 6%, JMJD2A Tudor 79µM* and PLK1 PBD block -17%.
Screening COc1ccccc1CNC(=O)Cc1c[nH]c2ccccc12 returned BAZ2B block -12%, Sfp inh 17%, HP1b chromo inh -6%, G9a inh -5%, JMJD2A Tudor -22% and PLK1 PBD block -3%.
`CCCCCc1nnc(NC(=O)Cc2cccs2)s1` gave BAZ2B block 45µM*, Sfp inh -4%, HP1b chromo inh 50µM*, G9a inh 14µM*, JMJD2A Tudor 28µM* and PLK1 PBD block inconclusive.
`O=S(=O)(c1ccc(F)cc1F)N1CCN(c2nc(-c3cccs3)nc3ccccc23)CC1` gave HP1b chromo inh 2% and JMJD2A Tudor -16%.
`Cc1cc(S(=O)(=O)N(Cc2ccccn2)Cc2ccco2)ccc1-n1cnnn1` gave BAZ2B block inconclusive, Sfp inh 7%, HP1b chromo inh 11%, G9a inh 25µM*, JMJD2A Tudor -27% and PLK1 PBD block -15%.
`O=C(N/N=C/c1cc(Br)cc([N+](=O)[O-])c1O)c1ccc(NC(=O)c2ccc(F)cc2)cc1` gave BAZ2B block 13µM*, Sfp inh 22%, HP1b chromo inh inconclusive, G9a inh 35µM*, JMJD2A Tudor 32µM* and PLK1 PBD block inconclusive.
Screening COc1ccc(-c2ccc(NS(=O)(=O)c3cc(C)c(C)cc3C)cc2)nn1 returned BAZ2B block -16%, HP1b chromo inh 16%[57 µM], G9a inh -25%[59 µM] and JMJD2A Tudor -24%.

Screening data: PubChem BioAssay, National Center for Advancing Translational Sciences (NCATS)
